# Records with an inconclusive call do not appear. A call without a number means that no potency is given here. The source made the active and inactive calls. The call rests on the fitted dose curve; in most records, active means well fitted curve in the direction sought with a large enough effect; inconclusive means small, poorly fitted or top-dose-only effect, or another doubt; inactive means no such curve, though single readings can be large or run the other way.
# Target: Glucagon-like peptide 1 receptor (Homo sapiens) (UniProt P43220)
# Test: qHTS of GLP-1 Receptor Agonists: LOPAC Validation (AID 624148);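 further: luminescence from a luciferase reporter switched on by cAMP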
# Details: GLP-1R agonist cell assay; series mostly up to 46.1 µM
# Description: The overall goal of this project was to develop a novel assay for discovering small molecule ligands for class B1 G protein-coupled receptors (GPCRs). Very few agonists (or inverse agonists) with generally weak activity for this entire group of physiologically important receptors are known to date. To establish proof-of-principle that this critical bottleneck can be overcome with a suitable screening approach, our studies focused on the class B1 receptor for glucagon-like peptide-1 (GLP-1R), a potential therapeutic target for diabetes and neurodegenerative disease.
# The assay was developed in a "mix and measure" format using a cell-based functional readout. Toward this goal, stably transfected HEK293 cell clones were established that co-express (i) a cAMP-responsive luciferase reporter gene, and (ii) GLP-1Rs that upon ligand interaction either stimulate (agonists) or inhibit (inverse agonists) luciferase activity. In different cell lines to be used for screening, expressed GLP-1Rs are specifically optimized for high sensitivity detection of either weak agonists (hypersensitive receptor) or inverse agonists (constitutively active receptor mutant). In addition, control cell lines were developed that express either the cAMP-responsive reporter gene without recombinant GLP-1Rs (enabling initial exclusion of GLP-1R independent effects of candidate probes), or the reporter gene together with wild type GLP-1Rs (for confirmation of probe activity at this receptor), or the reporter gene in combination with the constitutively active orphan receptor GPR119 (enabling initial exclusion of GLP-1R independent inhibitory effects of candidate inverse agonists).
# To that end, this assay was optimized for 1536-well format and screened against the MLSMR.
# NIH Molecular Libraries Probe Production Network [MLPCN]
# NIH Chemical Genomics Center [NCGC]
# PI Name: Martin Beinborn, Tufts Medical Center
# In a white solid 1536-well plate, 6 uL of cells are dispensed in DMEM without phenol red, 10% Nu serum, and 1% pen-strep medium. The plates are then incubated for 12 hours at 37 deg C at 5% CO2 before 23 nL of compounds are added. After a 4-6 hr incubation at37 deg C and 5% CO2, 3 uL of detection reagent are added and after a 12 min incubation at RT, a luminescent read is obtained on the ViewLux.
# Potency means the concentration at half of the fitted maximal effect.
# Glucagon-like peptide 1 receptor (Homo sapiens), sequence (P43220 whole entry, looked up): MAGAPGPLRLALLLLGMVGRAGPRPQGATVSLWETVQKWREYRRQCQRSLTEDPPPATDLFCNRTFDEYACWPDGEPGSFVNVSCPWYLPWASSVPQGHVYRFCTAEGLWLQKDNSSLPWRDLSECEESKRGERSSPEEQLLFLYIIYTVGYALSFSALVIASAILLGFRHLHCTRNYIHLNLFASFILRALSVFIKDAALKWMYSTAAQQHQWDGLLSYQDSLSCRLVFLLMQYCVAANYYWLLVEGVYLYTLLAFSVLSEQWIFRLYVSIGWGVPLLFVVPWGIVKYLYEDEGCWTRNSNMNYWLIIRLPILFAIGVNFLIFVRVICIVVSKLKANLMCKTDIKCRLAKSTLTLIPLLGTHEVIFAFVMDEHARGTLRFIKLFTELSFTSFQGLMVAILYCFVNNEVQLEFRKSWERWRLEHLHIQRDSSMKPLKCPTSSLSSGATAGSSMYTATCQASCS
row,Structure (SMILES),Potency
1,Brc1c(Br)c(Br)c2[nH]cnc2c1Br,inactive
2,C[C@H]1CC2C3CCC4=CC(=O)C=C[C@]4(C)[C@@]3(Cl)[C@@H](O)C[C@]2(C)[C@@]1(O)C(=O)CO (stereo not given in full),inactive
3,O=C(O)C1CN(CCCP(=O)(O)O)CCN1 (stereo not given),inactive
4,NS(=O)(=O)c1cccc2c1c([N+](=O)[O-])cc1nc(O)c(O)nc12,inactive
5,CCN1C(=O)C=CC1=O,inactive
6,N=C(N)SCCN,inactive
7,CC(N)(C(=O)O)c1ccc(C(=O)O)cc1 (stereo not given),inactive
8,CNc1cc(NS(=O)(=O)c2ccc(N)cc2)nc(NC)n1,inactive
9,Nc1nc2ccc(Cl)cc2c2nc(-c3ccco3)nn12,inactive
10,OC[C@H]1NC[C@@H](O)[C@@H]1O,inactive
11,CC(C)NC[C@H](O)COc1cccc2ccccc12,inactive
12,CC1C(=O)N(C)C(=O)c2nc[nH]c21 (stereo not given),inactive
13,O=C(O)C1=CC(=C(c2ccc(O)c(C(=O)O)c2)c2ccc(O)c(C(=O)O)c2)C=CC1=O,inactive
14,COc1ccc(NC(=O)c2ccc(-c3ccc(-c4noc(C)n4)cc3C)cc2)cc1N1CCN(C)CC1,inactive
15,Cc1nc2n(c(=O)c1CCN1CCC(c3noc4cc(F)ccc34)CC1)CCCC2O (stereo not given),inactive
16,NCC(O)C1CCCCCCC1 (stereo not given),inactive
17,NC1(C(=O)O)CC1,inactive
18,Cc1nc(N=Nc2ccc(S(=O)(=O)O)cc2S(=O)(=O)O)c(COP(=O)(O)O)c(C=O)c1O,inactive
19,O=C(N[C@@H](Cc1ccccc1)C(=O)CCl)OCc1ccccc1,inactive
20,NCCS(=O)O,inactive

row,Structure (SMILES),Potency
1,COc1cc(/C=C(\C#N)C(=O)c2ccc(O)c(O)c2)cc(I)c1O,inactive
2,COc1ccc2c(c1)c(CC(=O)O)c(C)n2Cc1ccc(Cl)cc1,inactive
3,CC[N+](CC)(CC)CC(=O)Nc1c(C)cccc1C,inactive
4,c1ccc(C(NCCNC(c2ccccc2)c2ccccc2)c2ccccc2)cc1,inactive
5,Nc1ccc(CCNc2ncnc3c2ncn3C2OC(CO)C(O)C2O)cc1 (stereo not given),inactive
6,CC(/C=C/c1cccc(Oc2ccc(F)cc2)c1)N(O)C(N)=O (stereo not given),inactive
7,Nn1nnc2ccccc21,inactive
8,Clc1nccc2c1ccc1ccccc12,inactive
9,O=c1[nH]c2ccccc2c2ccccc12,inactive
10,Nc1ccc(-c2nc3ccc(-c4nc5ccc(N)cc5[nH]4)cc3[nH]2)cc1,inactive
11,CO/N=C(\C(=O)N[C@@H]1C(=O)N2C(C(=O)O)=C(CSc3nc(=O)c(O)nn3C)CSC12)c1csc(N)n1 (stereo not given in full),inactive
12,CC(N)(Cc1ccc(O)c(O)c1)C(=O)O (stereo not given),inactive
13,N[C@H]1CONC1=O,inactive
14,CC(C)C[C@H](NC(=O)[C@H](O)[C@H](N)Cc1ccccc1)C(=O)O,inactive
15,CC(=O)SC1CC2=CC(=O)CC[C@]2(C)C2CC[C@@]3(C)C(CC[C@@]34CCC(=O)O4)C12 (stereo not given in full),inactive
16,CCCCCCN(CCCCCC)C(=O)Cc1c(-c2ccc(F)cc2)[nH]c2ccccc12,inactive
17,C=CC1(C)CC(=O)C2(O)C(C)(O1)C(OC(C)=O)C(O)C1C(C)(C)CCC(O)C12C (stereo not given),1.03 µM (active)
18,O=c1oc(Cl)c(Cl)c2ccccc12,inactive
19,N=S(=O)(O)Cc1noc2ccccc12,inactive
20,CCCCCCC(=O)OC1CC(C)(C)NC(C)(C)C1,inactive
